PubChem BioAssay AID1159580 (chemical genetic matrix, 2015)
“And” between values parts separate entries of the source, which are not always exact repeats. Equal values may be shown once. The campaign covered roughly 5,500 compounds. About 2,000 (36%) were called active. Not shown: some 18% with an inconclusive outcome. Rule as the data show it: active = normalized growth mostly below about 0.91 (no sharp cut-off); inconclusive = no clear call, values can overlap the other calls; inactive = mostly above about 0.92. This is one part of the list.

Experiment: chemical genetic growth profiling, strain panel (AID 1159580);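 also: tested at 20 µM; growth read once vehicle control cultures reached saturation at 30 °C; 1 = growth at the plate median or of vehicle wells; lower values mean less growth of the strain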
Conditions: S. cerevisiae deletion strains, growth OD

Measured: normalized growth

C[C@]12CC[C@H](O)C[C@H]1CCC1C2CC[C@]2(C)[C@@H](C3=CC(=O)OC3)[C@@H](O)C[C@]12O (stereo partly drawn)
inactive: locus YBR021W, strain FUR4, active compounds read low 1.02 | locus YBR229C, strain ROT2, active compounds read low 1.02 | locus YCL029C, strain bik1, active compounds read low 1.01 | locus YDL035C, strain GPR1, active compounds read low 1.08 | locus YDL074C, strain BRE1, active compounds read low 1.1 | locus YDL101C, strain DUN1, active compounds read low 1.02 | locus YDL185W, strain tfp1, active compounds read low 0.974 | locus YDL192W, strain arf1, active compounds read low 1.02 | locus YDR101C, strain arx1, active compounds read low 1 | locus YDR150W, strain NUM1, active compounds read low 1.03 | locus YDR162C, strain NBP2, active compounds read low 1.03 | locus YDR318W, strain mcm21, active compounds read low 0.998 | locus YDR388W, active compounds read low 0.984 | locus YDR502C, strain sam2, active compounds read low 1.01 | locus YEL061C, strain CIN8, active compounds read low 1.02 | locus YER110C, active compounds read low 0.997 | locus YER155C, strain BEM2, active compounds read low 1 | locus YER167W, strain BCK2, active compounds read low 1.02 | locus YGL078C, strain dbp3, active compounds read low 0.982 | locus YGL086W, strain mad1, active compounds read low 1 | locus YGL248W, strain PDE1, active compounds read low 1.05 | locus YGR078C, strain PAC10, active compounds read low 1.03 | locus YGR135W, strain pre9, active compounds read low 1 | locus YGR229C, strain SMI1, active compounds read low 1.13 | locus YGR252W, strain gcn5, active compounds read low 0.962 | locus YHR030C, strain SLT2, active compounds read low 1 | locus YHR079C, strain IRE1 (second series), active compounds read low 0.983 | locus YHR079C, strain IRE1, active compounds read low 0.982 | locus YHR094C, strain hxt1, active compounds read low 0.982 | locus YHR129C, strain ARP1, active compounds read low 1.03 | locus YHR200W, strain rpn10, active compounds read low 0.995 | locus YIL066C, strain RNR3, active compounds read low 1.03 | locus YIL073C, strain SPO22, active compounds read low 1.07 | locus YIL125W, strain kgd1, active compounds read low 1.02 | locus YIR030C, strain dcg1, active compounds read low 0.994 | locus YJL095W, strain BCK1, active compounds read low 1.07 and 0.981 | locus YJL134W, strain LCB3, active compounds read low 1.02 | locus YJL168C, strain set2, active compounds read low 0.975 | locus YJL187C, strain SWE1 (second series), active compounds read low 1.04 | locus YJR043C, strain POL32, active compounds read low 1.06 | locus YJR066W, strain TOR1, active compounds read low 0.968 | locus YKL009W, strain mrt4, active compounds read low 1.01 | locus YKL068W, active compounds read low 0.994 | locus YKL085W, strain MDH1 (second series), active compounds read low 0.996 | locus YKL085W, strain MDH1, active compounds read low 0.996 | locus YKL190W, strain CNB1, active compounds read low 1.02 | locus YKR001C, strain vps1, active compounds read low 1.03 | locus YLR039C, strain RIC1, active compounds read low 1.15 | locus YLR058C, strain SHM2, active compounds read low 1.04 | locus YLR102C, strain apc9, active compounds read low 0.989 | locus YLR113W, strain HOG1, active compounds read low 0.975 | locus YLR262C, strain YPT6, active compounds read low 1.16 | locus YLR268W, strain sec22, active compounds read low 1 | locus YLR330W, strain CHS5, active compounds read low 1.02 | locus YLR342W, strain FKS1 (second series), active compounds read low 1.05 | locus YLR371W, strain rom2, active compounds read low 1 | locus YLR418C, strain cdc73, active compounds read low 1.01 | locus YML016C, strain PPZ1, active compounds read low 1.03 | locus YML032C, strain rad52, active compounds read low 1 | locus YML124C, strain tub3, active compounds read low 0.987 | locus YMR078C, strain ctf18, active compounds read low 0.986 | locus YMR223W, strain ubp8, active compounds read low 1 | locus YMR307W, strain GAS1, active compounds read low 1.19 | locus YNL067W, strain RPL9B, active compounds read low 1.01 | locus YNL153C, strain GIM3, active compounds read low 1.04 | locus YNL183C, strain NPR1, active compounds read low 0.93 | locus YNL233W, strain BNI4, active compounds read low 1.06 | locus YNL250W, strain rad50, active compounds read low 1.01 | locus YNL271C, strain bni1, active compounds read low 0.999 | locus YNL298W, strain CLA4, active compounds read low 0.994 | locus YNL307C, strain MCK1, active compounds read low 0.98 | locus YNR052C, strain pop2, active compounds read low 0.987 | locus YOL006C, strain TOP1, active compounds read low 1.27 | locus YOL012C, strain htz1 1.03 | locus YOL147C, strain pex11, active compounds read low 0.993 | locus YOR061W, strain CKA2, active compounds read low 1.03 | locus YOR069W, strain VPS5, active compounds read low 1.02 | locus YOR136W, strain idh2, active compounds read low 0.991 | locus YOR144C, strain elg1, active compounds read low 0.989 | locus YOR184W, strain ser1, active compounds read low 1.05 | locus YOR231W, strain MKK1, active compounds read low 0.982 | locus YOR316C, strain cot1, active compounds read low 1 | locus YPL256C, strain CLN2, active compounds read low 1.03 | locus YPR119W, strain clb2, active compounds read low 0.982 | locus YPR141C, strain kar3, active compounds read low 0.997 | locus YPR163C, strain tif3, active compounds read low 0.997 | locus YPR167C, strain met16, active compounds read low 0.99 | strain wtn01, active compounds read low 1.02
